The nature of assay [1]: NCI Yeast Anticancer Drug Screen. Data for the rad50 strain (AID 155).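 Further: 0% = growth of vehicle-only cultures of the same strain.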 The conditions noted are these: S. cerevisiae rad50 strain growth inhibition, hits give high values. The gist of the method: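 Genetically altered yeast (DNA repair pathway); compound treatment; growth inhibition vs vehicle ctrl.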
Assay [2] in a line: NCI Yeast Anticancer Drug Screen. Data for the mec2-1 strain (AID 157). The conditions noted are these: S. cerevisiae mec2-1 strain, hits give high values. In a few lines:
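Vehicle-treated cultures served as reference for growth inhibition of compound-exposed mec2-1 yeast.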

The nature of assay [3]: NCI Yeast Anticancer Drug Screen. Data for the sgs1 mgt1 strain (AID 161).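 Further: 0% = growth of cultures given vehicle only.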 The conditions noted are these: S. cerevisiae sgs1 mgt1 strain, hits give high values. In a few lines: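 Read-out: growth inhibition vs vehicle controls. Cells: mutant yeast strain deficient in DNA damage repair.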
A short description of assay [4]: NCI Yeast Anticancer Drug Screen. Data for the cln2 rad14 strain (AID 165).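 Further: 0% = growth equal to vehicle treated cultures.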 The following applies: S. cerevisiae cln2 rad14 strain, hits give high values. In a few lines:
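Each compound was tested on cln2 rad14 yeast. Inhibition of growth was calculated against vehicle-exposed controls.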

Assay [5] is described as follows: NCI Yeast Anticancer Drug Screen. Data for the bub3 strain (AID 167). The conditions noted are these: S. cerevisiae bub3 mutant strain, hits give high values. In a few lines: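 Yeast carrying a defined mutation is treated with each compound, and growth is compared with that of vehicle-exposed cells to give inhibition.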
A short description of assay [6]: NCI Yeast Anticancer Drug Screen. Data for the mlh1 rad18 strain (AID 175). The following applies: S. cerevisiae mlh1 rad18 strain growth inhibition, hits give high values. The gist of the method: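 Vehicle-treated cultures served as the reference for growth inhibition in a yeast strain carrying DNA damage repair alterations exposed to each compound.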
Setting [7] is: at 5.0 µM (retest, dose inferred, filed as 0.5).
Where [8] appears, read: at 50.0 µM (retest, dose inferred, filed as 5.0).

This is part of a sample that, as a whole, favours compounds with a hit. Of some 79,000 tested, about 15% had one in any assay. Unmarked numbers belong to inactive results. Activity calls are given as the source filed them. No stated cut-off is given here; in the data, active means growth inhibition above about 70%; inactive means the rest.

For the compound `[Cl][Hg][Cl]`, the growth inhibition in assay [1] (setting [7]) was 99% (active); in assay [1] (setting [8]), 99% (active); in assay [1] (at 50.0 µM) it was 91.3% (active); in assay [2] (setting [7]), 100% (active); in assay [2] (setting [8]), 100% (active); in assay [2] (at 50.0 µM) it was 93.3% (active). Besides, the growth inhibition in assay [3] (setting [7]) was 100% (active); in assay [3] (setting [8]), 100% (active); in assay [3] (at 50.0 µM), 94% (active); in assay [4] (setting [7]), 99% (active); in assay [4] (setting [8]) it was 99% (active); in assay [4] (at 50.0 µM), 92.3% (active). Also, the growth inhibition is 100% (active) in assay [5] (setting [7]); 92% (active) in assay [5] (setting [8]); 93.1% (active) in assay [5] (at 50.0 µM); 100% (active) in assay [6] (setting [7]); 99% (active) in assay [6] (setting [8]); 92.4% (active) in assay [6] (at 50.0 µM).

Regarding `FC(F)(F)c1nc2ccc(SSc3ccc4nc(C(F)(F)F)[nH]c4c3)cc2[nH]1`, the growth inhibition was -8% in assay [1] (setting [7]); 17% in assay [1] (setting [8]); 96% (active) in assay [1] (at 50.0 µM); 13% in assay [2] (setting [7]); 20% in assay [2] (setting [8]); 93.8% (active) in assay [2] (at 50.0 µM). Moreover, the growth inhibition is -3% in assay [3] (setting [7]); 12% in assay [3] (setting [8]); 96.6% (active) in assay [3] (at 50.0 µM); 8% in assay [4] (setting [7]); -32% in assay [4] (setting [8]); 92.3% (active) in assay [4] (at 50.0 µM). For the same compound, the growth inhibition in assay [5] (setting [7]) is 1%; in assay [5] (setting [8]), 14%; in assay [5] (at 50.0 µM), 95.5% (active); in assay [6] (setting [7]) it was 2%; in assay [6] (setting [8]), -6%; in assay [6] (at 50.0 µM), 97.2% (active).

`C=CO/C(C)=C(\[Se]c1ccccc1)C(C)=O`: the growth inhibition in assay [1] (setting [7]) was 4%; in assay [1] (setting [8]) it was 89% (active); in assay [1] (at 50.0 µM), 93.4% (active); in assay [2] (setting [7]) it was 3%; in assay [2] (setting [8]), 91% (active); in assay [2] (at 50.0 µM), 85.9% (active). In addition, the growth inhibition was 7% in assay [3] (setting [7]); 89% (active) in assay [3] (setting [8]); 91.8% (active) in assay [3] (at 50.0 µM); -10% in assay [4] (setting [7]); 38% in assay [4] (setting [8]); 57% in assay [4] (at 50.0 µM). Moreover, the growth inhibition in assay [5] (setting [7]) was -8%; in assay [5] (setting [8]), 65%; in assay [5] (at 50.0 µM) it was 75% (active); in assay [6] (setting [7]) it was 6%; in assay [6] (setting [8]), 91% (active); in assay [6] (at 50.0 µM) it was 91% (active).

As for `O=C(CCl)Nc1cccc(Cl)c1`, the growth inhibition is 3% in assay [1] (setting [7]); 80% (active) in assay [1] (setting [8]); 92.4% (active) in assay [1] (at 50.0 µM); 2% in assay [2] (setting [7]); 50% in assay [2] (setting [8]); 89.5% (active) in assay [2] (at 50.0 µM). Besides, the growth inhibition is 1% in assay [3] (setting [7]); 68% in assay [3] (setting [8]); 87.5% (active) in assay [3] (at 50.0 µM); 2% in assay [4] (setting [7]); 33% in assay [4] (setting [8]); 67.8% in assay [4] (at 50.0 µM). The growth inhibition in assay [5] (setting [7]) is 10%; in assay [5] (setting [8]) it was 78% (active); in assay [5] (at 50.0 µM), 94.4% (active); in assay [6] (setting [7]), 2%; in assay [6] (setting [8]) it was 78% (active); in assay [6] (at 50.0 µM), 95% (active).

With `C[CH2][Sn]([CH2]C)([O]C(C)=O)[O][Sn]([CH2]C)([CH2]C)[O]C(C)=O`, the growth inhibition is 23% in assay [1] (setting [7]); 80% (active) in assay [1] (setting [8]); 64% in assay [1] (at 50.0 µM); 24% in assay [2] (setting [7]); 91% (active) in assay [2] (setting [8]); 60.1% in assay [2] (at 50.0 µM). Further, the growth inhibition in assay [3] (setting [7]) was 15%; in assay [3] (setting [8]), 82% (active); in assay [3] (at 50.0 µM) it was 84.8% (active); in assay [4] (setting [7]) it was 30%; in assay [4] (setting [8]), 68%; in assay [4] (at 50.0 µM) it was 86.1% (active). Also, the growth inhibition in assay [5] (setting [7]) was 21%; in assay [5] (setting [8]), 78% (active); in assay [5] (at 50.0 µM), 84.3% (active); in assay [6] (setting [7]) it was 26%; in assay [6] (setting [8]) it was 86% (active); in assay [6] (at 50.0 µM), 89.1% (active).

Regarding `O=S(=O)([O-])[O-].[Fe+2].c1ccc(/C(=N\Nc2ccccn2)c2ccccn2)cc1`, the growth inhibition in assay [1] (setting [7]) was 3%; in assay [1] (setting [8]), 33%; in assay [1] (at 50.0 µM), 12.9%; in assay [2] (setting [7]) it was -2%; in assay [2] (setting [8]), 39%; in assay [2] (at 50.0 µM) it was 82.2% (active). For the same compound, the growth inhibition in assay [3] (setting [7]) is -4%; in assay [3] (setting [8]), 22%; in assay [3] (at 50.0 µM), 16.1%; in assay [4] (setting [7]), -3%; in assay [4] (setting [8]) it was -8%; in assay [4] (at 50.0 µM), 13.5%. For the same compound, the growth inhibition in assay [5] (setting [7]) was 1%; in assay [5] (setting [8]), 1%; in assay [5] (at 50.0 µM), 1.75%; in assay [6] (setting [7]) it was -3%; in assay [6] (setting [8]), 7%; in assay [6] (at 50.0 µM), 25.8%.

In the case of `C=CCOc1cc2c(ccc1=O)-c1c(cc(OC)c(OC)c1OC)CCC2NC(C)=O` (configuration not stated), the growth inhibition is -3% in assay [1] (setting [7]); 3% in assay [1] (setting [8]); 96.1% (active) in assay [1] (at 50.0 µM); 3% in assay [2] (setting [7]); 80% (active) in assay [2] (setting [8]); 87.6% (active) in assay [2] (at 50.0 µM). Further, the growth inhibition was -18% in assay [3] (setting [7]); 45% in assay [3] (setting [8]); 93.9% (active) in assay [3] (at 50.0 µM); -5% in assay [4] (setting [7]); -11% in assay [4] (setting [8]); 96.3% (active) in assay [4] (at 50.0 µM). Further, the growth inhibition is -5% in assay [5] (setting [7]); 66% in assay [5] (setting [8]); 96.8% (active) in assay [5] (at 50.0 µM); -5% in assay [6] (setting [7]); 78% (active) in assay [6] (setting [8]); 95.5% (active) in assay [6] (at 50.0 µM).

With `O=C(O)CP(=O)(c1ccccc1)c1ccccc1.O=C(O)CP(=O)(c1ccccc1)c1ccccc1.[Cd]`, the growth inhibition in assay [1] (setting [7]) was 33%; in assay [1] (setting [8]), 88% (active); in assay [1] (at 50.0 µM) it was 83.4% (active); in assay [2] (setting [7]), 40%; in assay [2] (setting [8]), 51%; in assay [2] (at 50.0 µM) it was 42.6%. In addition, the growth inhibition in assay [3] (setting [7]) was 11%; in assay [3] (setting [8]) it was 47%; in assay [3] (at 50.0 µM), 56%; in assay [4] (setting [7]) it was -3%; in assay [4] (setting [8]), 48%; in assay [4] (at 50.0 µM), 58.9%. Besides, the growth inhibition is 4% in assay [5] (setting [7]); 43% in assay [5] (setting [8]); 26.9% in assay [5] (at 50.0 µM); 17% in assay [6] (setting [7]); 57% in assay [6] (setting [8]); 57.8% in assay [6] (at 50.0 µM).

Consider `C[CH2][Sn]([CH2]C)([CH2]C)[O]C(=O)CO`, for which the growth inhibition is 9% in assay [1] (setting [7]); 98% (active) in assay [1] (setting [8]); 82.2% (active) in assay [1] (at 50.0 µM); 10% in assay [2] (setting [7]); 99% (active) in assay [2] (setting [8]); 87% (active) in assay [2] (at 50.0 µM). For the same compound, the growth inhibition is 17% in assay [3] (setting [7]); 98% (active) in assay [3] (setting [8]); 86.6% (active) in assay [3] (at 50.0 µM); -11% in assay [4] (setting [7]); 93% (active) in assay [4] (setting [8]); 55.4% in assay [4] (at 50.0 µM). For the same compound, the growth inhibition was 7% in assay [5] (setting [7]); 98% (active) in assay [5] (setting [8]); 86.8% (active) in assay [5] (at 50.0 µM); 12% in assay [6] (setting [7]); 98% (active) in assay [6] (setting [8]); 84.9% (active) in assay [6] (at 50.0 µM).

Source of the values: PubChem BioAssay (NCI).
